# Assay results reported in PubChem BioAssay (EPA / NIEHS).
# The source made the active and inactive calls. The calls were made as follows: active = hit-call score of the fitted dose curve at least 0.9, where 1 is the maximum; inactive = score below 0.9.
# Assay: STM_H9_OrnithineISnorm_perc: Stemina devTOX quickPredict H9 human embryonic stem cell (hESC)-based Assay for Ornithine (ORN) Metabolite Biomarker, Normalized (AID 2283712);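 also: ornithine released into spent medium during last day measured by mass spectrometry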
# Description: STM_H9_secretome utilizes undifferentiated H9 cells to measure relative changes in two metabolites, ornithine (ORN) and cystine (CYSS) in the secretome, targeting a critical drop in the ORN/CYSS ratio as a biomarker for developmental toxicity.STM_H9_OrnithineISnorm is one of 10 components calculated in the STM_H9_secretome assay. It measures the integrated area of the endogenous ornithine normalized to the spiked-in isotopically labeled standard and to the median value of the 0.1% DMSO neutral control treatment using UPLC-HRMS technology.Data from the assay component STM_H9_OrnithineISnorm_perc was analyzed at the assay endpoint STM_H9_OrnithineISnorm_perc in the positive analysis fitting direction relative to DMSO as the negative control and baseline of activity. Using a type of binding reporter, gain or loss-of-signal activity can be used to understand relative metabolite change.
# H9 hESCs maintained in a pluripotent state were exposed to test compound for 72h with chemical replenishment with media replacement every 24h. Cell-conditioned media from the final 24-h treatment period was collected for analysis of the targeted biomarker, and cell viability of the corresponding cell layer was assessed. The chemical library was tested in blinded fashion. Each test plate included 1uM Methotrexate (MTX; Selleck Chemicals, Houston, Texas) as a positive reference, 5 nM MTX as a negative reference, 0.1% DMSO as the neutral (vehicle) control, and sample-level media blanks.H9 cell-conditioned media from the final 24-h treatment period was collected for analysis of the targeted biomarker and cell viability was measured from the corresponding cell layer. Cell viability was measured using the CellTiter-Fluor assay (Promega, Madison, Wisconsin) based on proteolytic cleavage of a substrate to fluorescent signal proportional to the number of living cells. The cell viability Relative Fluorescence Unit (RFU) was background corrected and normalized to mean RFU of the neutral control (0.1% DMSO). The collected H9-cell-conditioned media samples were processed for targeted biomarker analysis as described (Palmer et al., 2013). Briefly, spent media samples were deproteinized (40% acetonitrile) and processed for UPLC-HRMS. Data acquisition was performed using 4 separate UPLC-HRMS systems, consisting of an Agilent 1290 Infinity LC system (Agilent Technologies) interfaced with an Agilent high-resolution mass spectrometer (models G6520A, G6520B, G6530A, and G6224A). A Waters Acquity UPLC BEH Amide column (2.1mm x 50mm, 1.7lm particle size; Waters, Milford, Massachusetts) maintained at 40C was applied for separation of metabolites using a 6.5min solvent gradient with 0.1% formic acid in water and 0.1% formic acid in acetonitrile (1.0ml/min flow rate). Data were acquired using MassHunter Acquisition software (version B 04.00, Agilent Technologies). The extracted ion chromatogram (EIC) areas for ORN, CYSS, and their respective spike-in C13-standards were determined using the Agilent MassHunter Quantitative Analysis software, version B.05.00 or newer (Agilent Technologies), and data were normalized as described in Palmer et al. (2017).
Compound,outcome,AC50
ClC1(Cl)C2(Cl)C3(Cl)C4(Cl)C(Cl)(Cl)C5(Cl)C3(Cl)C1(Cl)C5(Cl)C24Cl (stereo unspecified),inactive,
O=C(Nc1ccc2[nH]ccc2c1)c1cc2cc(F)ccc2n1Cc1cccc(F)c1,,3.5 µM (active)
CC(C)(C)c1cc(O)ccc1O,inactive,
ClCC(Cl)CCl,inactive,
C=C(C)C(=O)[O][Sn]([CH2]CCC)([CH2]CCC)[CH2]CCC,,0.494 µM (active)
O=C(O)C(Cl)(Cl)Cl,inactive,
CCN1CCC2(CC1)COc1cc3c(cc12)N(C(=O)c1ccc(-c2ccc(-c4nnc(C)o4)cc2C)cc1)CC3,,8.53 µM (active)
CC(=O)[O][Hg][c]1ccccc1,,0.476 µM (active)
CC12CC1(C)C(=O)N(c1cc(Cl)cc(Cl)c1)C2=O (stereo unspecified),,61 µM (active)
O=[N+]([O-])c1ccc(O)c([N+](=O)[O-])c1,inactive,
C[C@@H]1C[C@@H]([C@H](O)CC2CC(=O)NC(=O)C2)C(=O)[C@@H](C)C1,,4.59 µM (active)
